PubChem BioAssay AID1347048 (National Center for Advancing Translational Sciences (NCATS), 2019)
Among all 76,000 compounds or so, about 1,200 (1.6%) were called active. Inconclusive results (about 4%) are left out. Calls come from the whole dose curve. For the sample, actives were picked, then their nearest neighbours and some compounds at random.

The molecules below were run against Atrial natriuretic peptide receptor 1 (Homo sapiens) (UniProt P16066) (assay: Natriuretic polypeptide receptor (hNpr1) antagonism - Primary qHTS). Conditions: HEK293 hNpr1 GloSensor cGMP, ANP-stimulated luminescence; series mostly up to 46.3 µM; activity change, negative = inhibition: at the top concentration.
Sequence of Atrial natriuretic peptide receptor 1 (Homo sapiens) (P16066 whole entry, looked up): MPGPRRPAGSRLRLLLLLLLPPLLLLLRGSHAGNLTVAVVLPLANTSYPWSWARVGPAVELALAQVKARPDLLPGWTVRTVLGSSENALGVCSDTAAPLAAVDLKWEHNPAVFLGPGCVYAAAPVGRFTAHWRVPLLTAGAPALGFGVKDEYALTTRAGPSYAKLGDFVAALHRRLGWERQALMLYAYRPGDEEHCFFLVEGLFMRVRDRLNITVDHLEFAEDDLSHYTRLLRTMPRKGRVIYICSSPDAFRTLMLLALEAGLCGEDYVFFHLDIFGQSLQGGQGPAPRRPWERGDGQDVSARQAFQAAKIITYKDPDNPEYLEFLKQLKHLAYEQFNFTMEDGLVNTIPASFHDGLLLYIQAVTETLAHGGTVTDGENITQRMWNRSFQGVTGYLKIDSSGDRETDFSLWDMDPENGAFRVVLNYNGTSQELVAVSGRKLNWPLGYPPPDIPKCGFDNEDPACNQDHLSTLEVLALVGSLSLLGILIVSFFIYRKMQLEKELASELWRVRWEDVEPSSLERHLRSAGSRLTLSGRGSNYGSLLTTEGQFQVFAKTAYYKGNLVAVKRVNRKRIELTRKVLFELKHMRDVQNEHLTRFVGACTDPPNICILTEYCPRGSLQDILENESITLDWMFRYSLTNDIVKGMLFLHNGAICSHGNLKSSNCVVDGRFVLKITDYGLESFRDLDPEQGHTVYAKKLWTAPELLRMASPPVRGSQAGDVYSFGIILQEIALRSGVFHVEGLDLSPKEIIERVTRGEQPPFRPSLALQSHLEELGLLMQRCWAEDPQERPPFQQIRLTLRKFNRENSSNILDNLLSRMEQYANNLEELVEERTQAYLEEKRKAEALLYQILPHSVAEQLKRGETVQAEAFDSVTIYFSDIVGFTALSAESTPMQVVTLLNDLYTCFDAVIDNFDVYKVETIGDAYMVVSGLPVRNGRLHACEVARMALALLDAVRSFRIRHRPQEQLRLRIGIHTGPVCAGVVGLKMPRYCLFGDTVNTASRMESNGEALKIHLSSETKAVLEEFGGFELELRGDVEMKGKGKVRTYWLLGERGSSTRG
Procedure, shortened: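 HEK293 cells stably expressing human Npr1 and cGMP GloSensor pGS-40F, loaded 2 h with 2% GloSensor reagent, given compound 30 min at room temperature. Luminescence read before and 20 min after 0.1 nM hNppA.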
% is set by controls: 0 for no effect and ±100 for the full control effect; potency is the fitted concentration of half-maximal effect.
Note: nearly all actives have a fitted effect of over 60% in size.

Activity change, negative = inhibition, inactive:
Cc1ccc(C2Cn3nnc(C(=O)N4CCN(C(=O)COc5cccc(C)c5)CC4)c3CO2)cc1 (stereo not given) 4.44%
CCCNc1cc(N2CCC(CCC(=O)Nc3ccc(C)cc3)CC2)ncn1 -25.4%
O=C(c1ccc2c(c1)OCO2)N1CCC2(CC1)CN(c1ccncn1)CC2CO (stereo not given) 2.18%
COc1ccc(C2Cn3nnc(C(=O)N4CCC(C(=O)NCc5ccc(C)cc5)CC4)c3CO2)cc1 (stereo not given) -10.2%
O=C(c1ccc(-c2ccc(N3CCCCC3)nc2)cc1)N1CCOCC1 -16.1%
CN(C)Cc1cn2c(=O)n(C)cc(-c3cccc(OCc4ccccc4)c3)c2n1 -2.84% [at 70.6 µM]
O=C(c1ccoc1)N1CC(Oc2ccc(-c3nc(-c4ccccc4)no3)cc2)C1 -2.34%
O=C(C1CC1)N1CCCC(c2noc(COc3ccccc3F)n2)C1 (stereo not given) 2.7%
O=C(c1cccnc1)N1CCC(Cc2nc(C3CCOCC3)no2)CC1 -27.1%
O=c1[nH]nc2n1CCCC2 -17.4%
COc1cccc(N2CC3(COCC2=O)CN(c2ccc(C(F)(F)F)cn2)C3)n1 -16.6% [at 70.6 µM]
CCN(Cc1ccncc1)C(=O)c1ccc2c(c1)C(O)CCCCCN2C (stereo not given) -23%
Cc1cccc(-c2cc(C3CCN(S(=O)(=O)c4ccc(C#N)cc4)CC3)[nH]n2)c1 -19.8%
O=C1N(Cc2ccc(F)cc2)C[C@H]2CN(Cc3ccncc3F)CCN12 -5.47% [at 70.6 µM]
CCOc1cccc(-c2nnc(CCC(=O)NCCC(C)C)c(=O)[nH]2)c1 -3.78%
COc1ccccc1-c1onc(C)c1C(=O)NCCC(c1ccccc1)c1ccccc1 -9.75%
CC(C)(O)CCc1ccc(C(=O)NCc2nc(-c3ncccn3)no2)cc1 -1.7%
COc1ccc(CN2C(=O)COC[C@H]2C(=O)Nc2ccc(C(C)C)cc2)c(OC)c1 -2.17%
COCCN1CC(CO)C2(CCN(Cc3ccc(F)c(Cl)c3)CC2)C1 (stereo not given) -21.1%
O=C(C[C@@H]1CCNC[C@@H]1Cc1cc(CC2CCCCC2)on1)N1CCOCC1 -1% [at 70.6 µM]
C=C(C)CN(CC)C(=O)c1c(C)oc2c1CN(Cc1cccc(F)c1)CC2 0.0659%
O=C(NCC1CC1)C1Cn2cccc2C(=O)N1Cc1cccnc1 (stereo not given) 2.95%
CCOc1ccc(CC(=O)N2CCCC3(C2)Nc2cccnc2NC3=NC2CCCC2)cc1 (stereo not given) -2.91%
O=C(NC1CCCCC1)N1CCCCCC1c1nc(-c2cccnc2)no1 (stereo not given) -4.2%
CN1CCCC2(CCN(C(=O)c3cccc(N4CCCC4=O)c3)C2)C1=O (stereo not given) 13.1%
CC(C)c1noc(-c2cn(C3CCN(C(=O)c4cccc(C#N)c4)CC3)nn2)n1 0%
Cc1ccc(C2Cn3nnc(C(=O)N4CCC(C(=O)Nc5ccc(Cl)cc5)CC4)c3CO2)cc1 (stereo not given) -25.5%
COc1ccc(C(=O)N2CCCC(Cc3nc(C4CCOCC4)no3)C2)cc1 (stereo not given) -11.9%
CC(=O)N1CCCC(c2nn(-c3ccccc3)c(=O)[nH]2)C1 (stereo not given) -9.12% [at 70.6 µM]
CCNc1cc(N2CCC(CCC(=O)Nc3ccc(C)cc3C)CC2)ncn1 5.36%
COc1cc(OC)cc(C(=O)N2CCCC(n3cc(-c4nc(C(C)C)no4)nn3)C2)c1 (stereo not given) -11.7%
CC(C)c1noc(-c2cn(C3CCN(C(=O)COc4ccccc4)C3)nn2)n1 (stereo not given) 0%
Cc1cc(NC(=O)c2ccc3c(c2)OCCN(CCC(F)(F)F)C3)ccc1F -3.62% [at 70.6 µM]
O=C(Nc1ccc(F)cc1)c1ccc2ccnn2c1 -2.71% [at 70.6 µM]
COCCCNC(=O)c1ccc2c(c1)n(Cc1cccc(OC)c1)c(=O)c1ccnn12 -5.71%
CN(C)c1cccc(-c2cn(C)c(=O)n3cc(COc4ccc(Cl)cc4)nc23)c1 -2.64% [at 70.6 µM]
COc1ncccc1Nc1cnc2ccc(N3CCOCC3)nn12 -10.5% [at 70.6 µM]

Potency, active:
CC(=O)N1CCC(NC[C@H]2O[C@H](Cc3cc(-c4cccc(O)c4)on3)CC[C@@H]2O)CC1 25.1 µM
COc1ccc(-n2nc(C)c([C@@H]3C=C[C@@H](NC(=O)Nc4ccccc4)C3)c2C)cc1 14.1 µM
COc1ccccc1C(=O)N1CCCC(n2cc(-c3nc(-c4ccccc4)no3)nn2)C1 (stereo not given) 4.47 µM
COc1ccc(-c2noc(CC3CCN(C(=O)Cc4ccccc4)CC3)n2)cc1 11.2 µM
O=c1[nH]c(C2CCCN(Cc3ccccn3)C2)nn1-c1ccc(Cl)cc1 (stereo not given) 5.01 µM
O=C(c1ccccc1)N1CCNc2cnc(Nc3cccc(C(F)(F)F)c3)nc2C1 20 µM
c1ccc(CO[C@@H]2CO[C@H]3[C@@H]2OC[C@@H]3n2nnnc2SCc2ccco2)cc1 22.4 µM
O=C(c1ccc2cc[nH]c2c1)N1CCC2(CC1)N=C(c1ccc(Cl)cc1)NO2 11.2 µM
